Autofluor counter: flagged as autofluorescent in microsphere protease counterscreen | compound autofluorescence counterscreen, microsphere flow cytometry; active compounds read high | fluorescence intensity (no concentration beside the values) | 3.1% of 360,000 active | AID 624483; in the data active means fluorescence intensity above about 16000; inconclusive means no clear call, values can overlap the other calls
BoNT A protease: BoNT/A light chain protease inhibitors, primary screen, biochemical, flow cytometry, MLPCN library. inhibition, % at 10 µM. 0.17% of 360,000 active. multiplex microsphere protease substrate cleavage
BoNT F protease: BoNT/F light chain protease inhibitors, primary screen, biochemical, flow cytometry, MLPCN library | Botulinum neurotoxin type F light chain protease (Clostridium botulinum) | inhibition, % at 10 µM | 0.22% of 360,000 active | Multiplex microsphere protease cleavage assay; in the data active means inhibition above about 35%, passing the limit was not always enough; inconclusive means no clear call, values can overlap the other calls
MazEF act: activators of E. coli MazEF toxin-antitoxin RNase, primary screen, biochemical, fluorescence, uHTS | FAM/BHQ RNA-DNA oligo cleavage fluorescence, 5 h | activation, % at 20 µM | 0.32% of 350,000 active | AID 504720, 2011; in the data active means activation above about 50%
Anthrax LF prot: Bacillus anthracis LF protease inhibitors, primary screen, biochemical, multiplex microsphere, MLPCN library; Lethal factor (Bacillus anthracis), P15917; multiplex microsphere protease cleavage assay; inhibition, % at 10 µM; 0.12% of 360,000 active; AID 588501, 2011
Target sequence (P15917 whole entry, looked up): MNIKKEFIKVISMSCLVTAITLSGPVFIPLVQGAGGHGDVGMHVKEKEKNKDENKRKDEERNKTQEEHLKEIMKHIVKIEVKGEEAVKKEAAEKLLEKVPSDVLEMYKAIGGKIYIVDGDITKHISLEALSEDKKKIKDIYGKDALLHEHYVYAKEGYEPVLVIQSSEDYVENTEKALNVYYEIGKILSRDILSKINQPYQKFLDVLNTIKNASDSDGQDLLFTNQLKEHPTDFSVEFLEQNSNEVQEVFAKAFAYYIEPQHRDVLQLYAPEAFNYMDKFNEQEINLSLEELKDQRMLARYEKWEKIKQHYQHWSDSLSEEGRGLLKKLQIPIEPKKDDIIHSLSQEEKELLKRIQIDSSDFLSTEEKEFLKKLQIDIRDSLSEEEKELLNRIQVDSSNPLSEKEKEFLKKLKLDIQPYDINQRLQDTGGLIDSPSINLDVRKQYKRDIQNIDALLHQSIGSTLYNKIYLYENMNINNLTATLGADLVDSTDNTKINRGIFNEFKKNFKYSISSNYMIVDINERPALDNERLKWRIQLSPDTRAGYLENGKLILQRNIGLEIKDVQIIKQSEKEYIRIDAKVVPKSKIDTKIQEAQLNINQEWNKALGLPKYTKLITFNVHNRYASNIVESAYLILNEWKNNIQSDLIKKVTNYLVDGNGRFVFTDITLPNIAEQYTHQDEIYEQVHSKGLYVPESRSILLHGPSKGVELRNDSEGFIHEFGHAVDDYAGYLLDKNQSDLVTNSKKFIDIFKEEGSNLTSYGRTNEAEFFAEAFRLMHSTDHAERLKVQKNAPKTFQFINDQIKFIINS
Hits are given with their value; – = inactive; ? = inconclusive; · = no result shown. Sampled rows, rich in hits. Any-hit rate of the full collection: about 3.7%. Unless noted, no stated cut-off is given here; in the data, active means inhibition above about 30%; inconclusive means no clear call, values can overlap the other calls; inactive means below that.

SMILES | Autofluor counter | BoNT A protease | BoNT F protease | MazEF act | Anthrax LF prot
O=C(CSc1nnnn1-c1ccccc1)Nc1ccc(N2CCOCC2)c(Cl)c1 | – | – | – | – | –
O=c1cc[nH]c2cccc(Cc3ccccc3)c12 | 24296 | – | – | – | –
CC1(C)CC(=O)C2=C(C1)OC(N)=C(C#N)C2C1CC=CCC1 (stereo not drawn) | 22645 | – | – | – | –
O=C(Nc1cccc2ncccc12)c1ccc(F)cc1 | – | – | – | – | –
COc1cc(/C=C2/C(=N)N3C=CSC3=NC2=O)ccc1OCCCOc1c(C)cccc1C | – | – | – | – | –
COc1cccc(N(CC(=O)NC(C)(C)C)C(=O)C2CSC(=O)C2)c1 (stereo not drawn) | 20419 | – | – | – | –
COc1cc(/C=N/NC(=O)c2cccnc2)ccc1OC(=O)c1cc(OC)c(OC)c(OC)c1 | – | – | – | – | –
CC(=O)c1ccc(NC(=O)c2ccn[nH]2)cc1 | 22226 | – | – | – | –
CC(C)Cn1cc(C(=O)NCCCN2CCC(C)CC2)c2c3ccccc3n(C)c2c1=O | – | – | – | – | –
Cc1cc(N2CCN(C)CC2)ccc1NC(=O)c1cccc(S(=O)(=O)N2CCc3ccccc3C2)c1 | – | – | – | 50.2 | –
COc1ccccc1NC(=O)N(Cc1ccccc1)C1=NCC(C)S1 (stereo not drawn) | 22072 | – | – | – | –
Cc1nnc2n1N=CC=C(C(C)(C)C)S2 | 23527 | – | – | – | –
CCNC(=O)NC(=O)C(C)OC(=O)c1oc2ccc(OC)cc2c1C (stereo not drawn) | 21371 | – | – | – | –
COCCCNC(=S)Nc1ccc2c(c1)OCCO2 | – | – | – | – | –
Clc1ccc2c(-c3ccccc3)nc(-c3cccs3)nc2c1 | – | – | – | · | –
COc1ccc(-c2cc(C(F)(F)F)c(C#N)c(SCC(=O)Nc3nc(C)co3)n2)cc1 | – | – | – | – | –
C1CCC2(CC1)C1=C(CCCC1)Nc1nnnn12 | 24281 | – | – | – | –
COc1ccc(CC(=O)NC(C)c2nnc(SCC(=O)c3ccc(OC)cc3)n2C)cc1 (stereo not drawn) | – | – | – | – | –
CCc1nc(Nc2ccncc2)c2oc3ccccc3c2n1 | 20587 | – | – | – | –
COc1ccc(C(CNC(=O)Cc2ccc(-c3ccccc3)cc2)N(C)C)cc1 (stereo not drawn) | – | – | – | – | –
CCCCc1c(-c2ccccc2OC)ncn1CCc1ccccc1Cl | – | – | – | · | –
CCCCN1C(=O)C(O)=C(C(C)=O)C1c1ccccc1 (stereo not drawn) | – | – | – | – | –
CN1C(=S)SC(C)(NO)C1(C)C (stereo not drawn) | 18153 | – | – | – | –
CC(=O)c1ccc(NC(=O)CN2C(=O)/C(=C/C=C/c3ccccc3)SC2=S)cc1 | – | 47 | – | – | –
CC(C)Cn1cc(C(=O)NCCCN2CCCC2=O)c2c3ccccc3n(C)c2c1=O | 16933 | – | – | – | –
SMILES | Autofluor counter | BoNT A protease | BoNT F protease | MazEF act | Anthrax LF prot
Cc1ccc(S(=O)(=O)NN=C2CCc3ccccc32)cc1 | – | – | – | – | –
Cc1cc(C)c2c(c1)-c1cc(C)nn1C(c1ccc3c(c1)OCO3)N2 (stereo not drawn) | 24496 | ? | – | – | –
CCOC(=O)C1CCCN(c2c(NCCCN(CC)c3ccccc3)c(=O)c2=O)C1 (stereo not drawn) | 24139 | – | – | – | –
NC(=NCc1ccc2c(c1)OCO2)NC(=O)c1ccccc1 | – | – | 45 | – | –
CCOC(=O)c1cccc(NC(=O)CSc2nc3ccccc3c(=O)n2CCOC)c1 | 22521 | ? | – | – | –
CCC(CC)C(=O)c1c[nH]c(C(=O)NCCCN2CCOCC2)c1 | 23037 | ? | – | – | –
CCOc1ncccc1C(=O)OCC(=O)Nc1ccc2c(c1)OCCO2 | – | – | – | – | –
Cn1c(=O)c(N=O)c(N)n(Cc2ccccc2)c1=S | – | – | – | – | –
COc1ccc(C(=O)NCC23C=CC(O2)C2C(=O)N(Cc4ccccc4)C(=O)C23)cc1 (stereo not drawn) | 19591 | ? | – | – | –
CCCCN1CC(C(=O)NCc2ccc(C)cc2)CC1=O (stereo not drawn) | 18906 | – | – | – | –
CCOc1ccc(CCNC(=O)c2cccc(N3CCCC3=O)c2)cc1OCC | – | – | – | – | –
O=c1[nH]cnc2scc(-c3ccc(-c4ccccc4)cc3)c12 | – | – | – | 83.1 | –
COc1ccc(Cl)cc1N(CC(=O)NCCSc1ccccn1)S(=O)(=O)c1ccccc1 | – | – | – | – | –
Cc1cc2c(cc1C)NC(=O)C(C)CN2 (stereo not drawn) | – | – | – | – | –
CN(c1cccc(F)c1)c1cc2c(c3c1ccn3C)C1CCC2C1 (stereo not drawn) | – | – | – | · | –
COC(=O)c1cc2c(=O)c3ccccc3oc2nc1/C=C/N(C)C | – | – | – | 85 | –
Nc1ccc(CNc2ncn[nH]2)cc1 | – | – | – | – | –
COc1ccc(-c2ccc(C(=O)NCC3CCOCC3)c3occc23)c(C)c1 | – | – | – | · | –
CCOc1ccc(CNC(=O)CCS(=O)(=O)Cc2cccc(Cl)c2)cc1OC | – | – | – | – | –
N#Cc1nc(Cc2cccc3ccccc23)oc1NCCN1CCCCC1 | – | – | – | – | –
CCc1ccc(C(=O)OCC(=O)N(CCOC)c2c(N)n(Cc3ccccc3)c(=O)[nH]c2=O)cc1 | – | – | 47.2 | – | –
Cc1cc(C)c(NC(=O)Cn2nnc(C(=O)NCc3ccc4c(c3)OCO4)c2N)c(C)c1 | – | – | – | 70.2 | –
COc1ccc(C2N(C(=O)CN3CCOCC3)CCN2S(=O)(=O)c2ccccc2)cc1 (stereo not drawn) | 22919 | ? | – | – | –
CCCCNC(=O)c1ccc2c(c1)ncn2C1CCCCC1 | – | – | – | – | –
Cc1ccc2[nH]c(=O)c(NC(N)=S)nc2c1 | 20753 | – | – | – | –
SMILES | Autofluor counter | BoNT A protease | BoNT F protease | MazEF act | Anthrax LF prot
Cc1nn(-c2ccccc2)c2c1C1(C(=O)N3c4c(cccc41)C(C)CC3(C)C)C(C#N)=C(N)O2 (stereo not drawn) | 22394 | – | – | – | –
COCc1cc(=O)[nH]c(/N=C(\N)Nc2ccc(C)cc2)n1 | 21003 | ? | – | – | –
CC(C)(C)c1cnnn1-c1ccc(NC(=O)c2ccc3c(c2)OCO3)cc1 | 23470 | – | – | – | –
CC(=O)c1cccc(NC(=O)c2onc(C)c2Cl)c1 | – | – | – | – | –
O=C(CSc1nc2ccccc2c(=O)n1CCCC(=O)N1CCCC1)NCc1ccco1 | 23337 | – | – | – | –
COc1ccc(CCN2CC(C(=O)NCCc3cccc(F)c3)CCC2=O)cc1 (stereo not drawn) | – | – | – | – | –
CCOC(=O)N1CCN(C(=O)CN(c2ccc(OC)c(OC)c2)S(C)(=O)=O)CC1 | 16773 | – | – | – | –
CCCNC(=O)c1c(N)n(-c2ccc3c(c2)OCO3)c2nc3ccccc3nc12 | 21855 | ? | – | – | –
